Test results taken from PubChem BioAssay (NCI).
The panel holds about 83,000 compounds, 20% with a hit somewhere; the sample as a whole holds those more often.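 Testing used 96-well plates and a 48-hour single-concentration exposure. Example: -40 means 40% of the starting cells died.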 Active and inactive are the calls of the source. How the source made its calls: active means growth percent below 10; inactive means the rest.

How the values were obtained:
Experiment in all cases: NCI-60 one-dose screen, 48 h (100 = growth as untreated, 0 = no growth, -100 = all killed)
Conditions in all cases: 10 µM
HCT-15 colon = system: HCT-15 colon
HT29 colon = system: HT29 colon
SNB-75 CNS = system: SNB-75 CNS
SNB-19 CNS = system: SNB-19 CNS
U251 CNS = system: U251 CNS
PC-3 prostate = system: PC-3 prostate
SK-MEL-5 melanoma = system: SK-MEL-5 melanoma
UACC-62 melanoma = system: UACC-62 melanoma
SK-MEL-28 melanoma = system: SK-MEL-28 melanoma
SK-MEL-2 melanoma = system: SK-MEL-2 melanoma
SN12C renal = system: SN12C renal
UO-31 renal = system: UO-31 renal
TK-10 renal = system: TK-10 renal
CAKI-1 renal = system: CAKI-1 renal
A498 renal = system: A498 renal
MOLT-4 leukemia = system: MOLT-4 leukemia
LOX IMVI melanoma = system: LOX IMVI melanoma
EKVX NSCLC = system: EKVX NSCLC
ACHN renal = system: ACHN renal
CCRF-CEM leukemia = system: CCRF-CEM leukemia

Measured: growth

CCCCC1(O)CCCCC1
inactive: HCT-15 colon 110% | HT29 colon 98.5% | SNB-75 CNS 105% | SNB-19 CNS 106% | U251 CNS 99.1% | PC-3 prostate 103% | SK-MEL-5 melanoma 105% | UACC-62 melanoma 102% | SK-MEL-28 melanoma 106% | SK-MEL-2 melanoma 112% | SN12C renal 103% | UO-31 renal 99.1% | TK-10 renal 94.3% | CAKI-1 renal 96.1% | A498 renal 115% | MOLT-4 leukemia 93.5%

O=C(CNc1nnc(-c2cccnc2SCc2ccccc2)s1)Nc1nc(Cl)cc(Cl)n1
inactive: HCT-15 colon 108% | HT29 colon 123% | SNB-75 CNS 74.1% | SNB-19 CNS 103% | U251 CNS 119% | PC-3 prostate 112% | SK-MEL-5 melanoma 113% | UACC-62 melanoma 108% | LOX IMVI melanoma 105% | SK-MEL-28 melanoma 110% | EKVX NSCLC 112% | UO-31 renal 77.4% | TK-10 renal 125% | ACHN renal 119% | CAKI-1 renal 102% | A498 renal 121% | CCRF-CEM leukemia 102% | MOLT-4 leukemia 95.4%

IC(I)I
inactive: HCT-15 colon 101% | HT29 colon 115% | SNB-75 CNS 90.8% | SNB-19 CNS 106% | U251 CNS 102% | PC-3 prostate 109% | SK-MEL-5 melanoma 104% | UACC-62 melanoma 88.9% | SK-MEL-28 melanoma 109% | SK-MEL-2 melanoma 108% | EKVX NSCLC 102% | SN12C renal 95.1% | UO-31 renal 97.2% | TK-10 renal 107% | ACHN renal 110% | CAKI-1 renal 103% | MOLT-4 leukemia 102%

Cc1cc(C(C#N)c2ccc(Cl)cc2)c(Cl)cc1NC(=O)c1cc(I)cc(I)c1O (centres undefined)
inactive: HCT-15 colon 28.8% | HT29 colon 58% | SNB-75 CNS 112% | SNB-19 CNS 39.3% | U251 CNS 40.4% | PC-3 prostate 13.8% | SK-MEL-5 melanoma 13.1% | UACC-62 melanoma 11.5% | LOX IMVI melanoma 75.1% | SK-MEL-28 melanoma 63.5% | EKVX NSCLC 41.2% | UO-31 renal 79.8% | TK-10 renal 65.3% | ACHN renal 79.8% | CCRF-CEM leukemia 19.1% | MOLT-4 leukemia 15.3%

Clc1ccc2c(c1)C(N1CCNCC1)=Nc1ccccc1O2
active: SK-MEL-28 melanoma -10.9%
inactive: HCT-15 colon 47.5% | HT29 colon 11.6% | SNB-75 CNS 16.4% | SNB-19 CNS 67.6% | U251 CNS 41.7% | PC-3 prostate 40% | SK-MEL-5 melanoma 10.4% | UACC-62 melanoma 30.4% | LOX IMVI melanoma 39% | EKVX NSCLC 64.6% | UO-31 renal 28.3% | TK-10 renal 64.9% | ACHN renal 46% | CAKI-1 renal 36.5% | A498 renal 25.2% | CCRF-CEM leukemia 58.5% | MOLT-4 leukemia 20%

COc1cc(-c2nn(-c3cccc(NC(=O)CCN4CCN(c5ccccc5)CC4)c3)cc2-c2ccncc2)ccc1Cl
inactive: HCT-15 colon 20.8% | SNB-75 CNS 36.8% | SNB-19 CNS 35.9% | U251 CNS 17.2% | PC-3 prostate 22% | SK-MEL-5 melanoma 22% | SK-MEL-28 melanoma 28.9% | EKVX NSCLC 38.1% | SN12C renal 32.4% | UO-31 renal 37.8% | TK-10 renal 23.5% | ACHN renal 18% | CCRF-CEM leukemia 17.8% | MOLT-4 leukemia 15.4%
active: HT29 colon 4.96% | LOX IMVI melanoma 6.98% | SK-MEL-2 melanoma -0.713% | A498 renal 5.91%

CC(=O)C1CCC2C3CC=C4CC(SC(=N)N)CCC4(C)C3CCC12C (centres undefined)
active: LOX IMVI melanoma -56% | CCRF-CEM leukemia 6.89% | MOLT-4 leukemia -5.72%
inactive: HCT-15 colon 16.3% | HT29 colon 11% | SNB-75 CNS 55.4% | SNB-19 CNS 64.2% | U251 CNS 30.5% | PC-3 prostate 33% | SK-MEL-5 melanoma 15.6% | SK-MEL-28 melanoma 61.5% | SK-MEL-2 melanoma 32.3% | EKVX NSCLC 55.2% | SN12C renal 47.1% | UO-31 renal 63% | TK-10 renal 66.8% | ACHN renal 54.4% | CAKI-1 renal 62.7% | A498 renal 78.3%

COc1cc(/C=C/c2cc(/C=C/c3ccc(O)c(OC)c3)n(C(=O)Nc3ccc(C)cc3)n2)ccc1O
active: HT29 colon -22.4% | SNB-75 CNS 9.53% | U251 CNS 6.19% | PC-3 prostate 8.08% | SK-MEL-5 melanoma 1.16% | LOX IMVI melanoma 1.89% | SK-MEL-2 melanoma -14% | UO-31 renal 0.972% | CAKI-1 renal 8.65% | A498 renal -12% | CCRF-CEM leukemia 0.439% | MOLT-4 leukemia 0.114%
inactive: HCT-15 colon 15.2% | SNB-19 CNS 20.3% | SK-MEL-28 melanoma 13.2% | EKVX NSCLC 20.3% | SN12C renal 18.3% | TK-10 renal 28.5% | ACHN renal 16.1%

Cc1n[nH]c(C)c1N=Nc1cccc2c1C(=O)c1ccccc1C2=O
inactive: HCT-15 colon 78.4% | HT29 colon 96.8% | SNB-75 CNS 95.1% | SNB-19 CNS 93.1% | U251 CNS 92.4% | PC-3 prostate 90.5% | SK-MEL-5 melanoma 93.1% | LOX IMVI melanoma 69.8% | SK-MEL-28 melanoma 113% | SK-MEL-2 melanoma 105% | EKVX NSCLC 61.8% | SN12C renal 91.6% | UO-31 renal 66.4% | TK-10 renal 97.8% | ACHN renal 80% | CAKI-1 renal 73.6% | A498 renal 55.2% | MOLT-4 leukemia 84.5%

C[C@]12CCC3c4ccc(O)cc4C[C@@H](CCCCCCCCCS(=O)CCCC(F)(F)C(F)(F)F)C3C1CC[C@@H]2O (some centres undefined)
inactive: HCT-15 colon 71.6% | HT29 colon 72.1% | SNB-75 CNS 64.4% | SNB-19 CNS 89.8% | U251 CNS 68.3% | PC-3 prostate 52.5% | SK-MEL-5 melanoma 76% | UACC-62 melanoma 83.3% | LOX IMVI melanoma 90.1% | SK-MEL-28 melanoma 97.1% | EKVX NSCLC 64.8% | UO-31 renal 62.7% | TK-10 renal 93% | ACHN renal 74.3% | CAKI-1 renal 59.2% | A498 renal 84.6% | CCRF-CEM leukemia 73.6% | MOLT-4 leukemia 39.6%

COc1ccc(NC(=O)C2CC3C=CC2C3)c([N+](=O)[O-])c1 (centres undefined)
inactive: HCT-15 colon 97.1% | HT29 colon 101% | SNB-75 CNS 91.2% | SNB-19 CNS 91.9% | U251 CNS 98.4% | PC-3 prostate 94.9% | SK-MEL-5 melanoma 96% | LOX IMVI melanoma 95.3% | SK-MEL-28 melanoma 98.1% | SK-MEL-2 melanoma 104% | EKVX NSCLC 101% | SN12C renal 91.6% | UO-31 renal 92.4% | TK-10 renal 109% | ACHN renal 98.4% | CAKI-1 renal 92.6% | A498 renal 103% | CCRF-CEM leukemia 95.6% | MOLT-4 leukemia 86.8%

C=C(C)[C@@H]1CC[C@]2(COCCC#N)CC[C@]3(C)[C@H](CC[C@@H]4[C@@]5(C)Cc6c([nH]c7ccccc67)C(C)(C)[C@@H]5CC[C@]43C)[C@@H]12
inactive: HCT-15 colon 102% | HT29 colon 89.7% | SNB-75 CNS 90.9% | SNB-19 CNS 99.1% | U251 CNS 102% | PC-3 prostate 92.9% | SK-MEL-5 melanoma 98.2% | LOX IMVI melanoma 92.1% | SK-MEL-28 melanoma 100% | SK-MEL-2 melanoma 110% | EKVX NSCLC 116% | SN12C renal 98.7% | UO-31 renal 94.2% | TK-10 renal 100% | ACHN renal 95.2% | A498 renal 106% | MOLT-4 leukemia 86.1%

CC(=O)[C@@]12O[C@](C)(c3ccccc3)O[C@@H]1CC1C3CCC4=CC(=O)CC[C@]4(C)C3CC[C@@]12C (some centres undefined)
inactive: HCT-15 colon 71% | HT29 colon 69.6% | SNB-75 CNS 79.5% | SNB-19 CNS 85.3% | U251 CNS 72.3% | PC-3 prostate 31.1% | SK-MEL-5 melanoma 55.1% | UACC-62 melanoma 63% | LOX IMVI melanoma 72.3% | SK-MEL-28 melanoma 99% | EKVX NSCLC 63.5% | SN12C renal 84% | UO-31 renal 51.6% | TK-10 renal 88.2% | CAKI-1 renal 47.5% | A498 renal 68.2% | CCRF-CEM leukemia 73.1% | MOLT-4 leukemia 23.7%

O=C(COc1cccc(/C=C2\CSc3ccc(Cl)cc3C2=O)c1)c1ccc(Cl)cc1
inactive: HCT-15 colon 47.9% | HT29 colon 16.7% | SNB-75 CNS 74.7% | SNB-19 CNS 89.1% | U251 CNS 59.9% | PC-3 prostate 43.7% | SK-MEL-5 melanoma 86.1% | LOX IMVI melanoma 23.8% | SK-MEL-28 melanoma 107% | SK-MEL-2 melanoma 44.2% | EKVX NSCLC 70.3% | SN12C renal 79.7% | TK-10 renal 127% | CAKI-1 renal 61.2%
active: UO-31 renal -7.04% | CCRF-CEM leukemia -26.1% | MOLT-4 leukemia -12.1%

C[C@H]1[C@H](OC(=O)CCC(=O)O)O[C@@H]2O[C@]3(C)CC[C@H]4[C@H](C)CC[C@@H]1[C@@]24OO3
inactive: HCT-15 colon 16.7% | HT29 colon 23.8% | SNB-75 CNS 61.8% | SNB-19 CNS 57.9% | U251 CNS 36.5% | PC-3 prostate 25% | SK-MEL-5 melanoma 28% | UACC-62 melanoma 36.4% | SK-MEL-28 melanoma 70.5% | EKVX NSCLC 29.2% | SN12C renal 33.3% | TK-10 renal 46.8% | ACHN renal 27% | CAKI-1 renal 16.7% | CCRF-CEM leukemia 39.7% | MOLT-4 leukemia 14.8%
active: LOX IMVI melanoma -49.5% | UO-31 renal 9.64%

O=c1[nH]c(=O)n(C2C[C@H](O)[C@@H](CO)O2)cc1C(F)(F)F (some centres undefined)
inactive: HCT-15 colon 107% | HT29 colon 103% | SNB-75 CNS 94.3% | SNB-19 CNS 119% | U251 CNS 102% | PC-3 prostate 91.9% | SK-MEL-5 melanoma 106% | UACC-62 melanoma 108% | LOX IMVI melanoma 103% | SK-MEL-28 melanoma 120% | EKVX NSCLC 109% | SN12C renal 110% | UO-31 renal 89.7% | TK-10 renal 104% | ACHN renal 106% | CAKI-1 renal 96.3% | CCRF-CEM leukemia 95% | MOLT-4 leukemia 70.2%
